Hits are enriched below; roughly 11% of the tested compounds scored in any of these assays.
SW480 rerep – A quantitative high throughput screen for small molecules that induce DNA re-replication in SW480 colon adenocarcinoma cells | actives 1.8% (n = 340,000) | Potency, µM (series often up to 46.1 µM), most hits filed as activators | SW480 DNA re-replication, Hoechst DNA content imaging, 48 h; further: nearly all actives have a fitted effect of over 55% in size
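250 cells/well; 23 nL cpd via pin tool; 48 hr, 37 C, 5% CO2; Hoechst 40 min; imager read of total nuclear intensity, ex 405/em 500-530 nm.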
MCF10A rereplic – A quantitative high throughput screen for small molecules that induce DNA re-replication in MCF 10a normal breast cells | MCF 10A DNA re-replication, Hoechst nuclear intensity, 48 h | Potency, µM (top dose mostly 46.1 µM), hits mostly activators | actives 2.9% (n = 350,000); further: nearly all actives have a fitted effect of over 50% in size
RORg inh – qHTS for inhibitors of ROR gamma transcriptional activity; Drosophila S2 Gal4-RORgamma UAS-luciferase reporter, 20 h; Potency, µM (series often up to 53.6 µM), hits mostly inhibitors; actives 5.4% (n = 310,000); AID 2551, 2010; further: nearly all actives have a fitted effect of over 60% in size
Target sequence (P51450 whole entry, looked up, the tested form may be a part): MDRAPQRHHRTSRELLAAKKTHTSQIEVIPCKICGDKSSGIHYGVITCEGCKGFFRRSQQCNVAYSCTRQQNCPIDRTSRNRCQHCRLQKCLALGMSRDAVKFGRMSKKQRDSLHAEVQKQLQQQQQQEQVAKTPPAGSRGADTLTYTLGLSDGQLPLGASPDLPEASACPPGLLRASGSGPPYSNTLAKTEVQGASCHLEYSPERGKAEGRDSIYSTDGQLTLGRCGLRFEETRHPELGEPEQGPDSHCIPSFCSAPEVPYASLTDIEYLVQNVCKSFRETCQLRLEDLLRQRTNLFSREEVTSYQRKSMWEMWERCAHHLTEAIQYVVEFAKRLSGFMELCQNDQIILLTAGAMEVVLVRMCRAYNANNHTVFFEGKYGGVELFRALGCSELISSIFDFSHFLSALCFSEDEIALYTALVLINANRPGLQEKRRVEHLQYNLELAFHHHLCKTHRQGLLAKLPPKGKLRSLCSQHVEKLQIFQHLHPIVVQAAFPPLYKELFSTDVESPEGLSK
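Drosophila Schneider cells stably carrying a metallothionein-driven Gal4 DBD–ROR gamma fusion and a UAS-Photinus luciferase reporter were exposed to compound for 1 hr, then induced with copper sulfate (700 uM final) for 20 hr at ambient temperature before luminescence reading.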
Gal4-VP16 FLuc – VP16 counterscreen qHTS for inhibitors of ROR gamma transcriptional activity | Drosophila S2 Gal4-VP16 UAS-luciferase, luminescence, 20 h | Potency, µM (top dose mostly 53.6 µM), most hits filed as inhibitors | actives 3.5% (n = 310,000) | AID 2546, 2010;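 further: Gal4-VP16 expression switched on by copper sulfate through the metallothionein promoter; nearly all actives have a fitted effect of over 50% in size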
IL1B secr inh – qHTS for Inhibitors of Inflammasome Signaling: IL-1-beta AlphaLISA Primary Screen; THP-1 LPS/ATP IL-1B secretion, AlphaLISA, 16 h; active compounds read low; activity change, % at 57.5 µM; actives 4.7% (n = 360,000); AID 743279, 2014; in the data active means activity change below about -50%; inconclusive means mostly about -30% to -49%
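Secreted IL-1B measured by AlphaLISA bead assay after 16 h compound exposure of THP-1 cells; compounds (final up to 57.5 uM) added 1 h before LPS (250 ng/mL) and ATP (1.25 mM) stimulation; lower signal means less secretion.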
Hits are given with their value; . = inactive; ? = inconclusive; / = no result given; [ ] = remark or other dose. Unless noted, the call rests on the fitted dose curve; in most records, active means well fitted curve in the direction sought with a large enough effect; inconclusive means small, poorly fitted or top-dose-only effect, or another doubt; inactive means no such curve, though single readings can be large; an effect the other way counts as inactive or inconclusive.

SMILES | SW480 rerep | MCF10A rereplic | RORg inh | Gal4-VP16 FLuc | IL1B secr inh
CSCC[C@H](NC(=O)c1cccc(S(=O)(=O)N2CCCCC2)c1)c1nc2ccccc2[nH]1 | . | . | / | / | .
CCOC(=O)c1cnc(-n2cc(C)cn2)nc1NCc1ccc2c(c1)OCO2 | . | . | 13µM | ? | .
CCCCC[C@]12Cc3cc(OC)c(OC)cc3C(O1)c1c(cc(C)n(-c3ccccc3)c1=O)O2 | / | / | .[10 µM] | .[10 µM] | /
CCOc1ccc(CNC(=S)N/N=C\c2ccc([N+](=O)[O-])cc2)cc1 | . | . | 1.3µM | 2.8µM | .
Cc1ccc(OCCC(=O)OCC(=O)N2CCN(S(=O)(=O)c3ccc(Cl)cc3)CC2)cc1 | 18µM | . | / | / | -59
Cc1nn(Cc2ccccc2)c(C)c1C(=O)OCC(=O)c1cc(C)n(CC(F)(F)F)c1C | . | 13µM | . | . | .
O=C(N/N=C/C=C/c1ccco1)c1cccc([N+](=O)[O-])c1 | . | . | 5.01µM | 10µM | .
CN1CCN(C(=O)/C=C/c2ccc(Cl)cc2)CC1 | . | . | . | . | .
CCOC(=O)c1ccc2nc(Nc3nc4ccc(F)cc4s3)sc2c1 | . | 10.3µM | 0.794µM | . | .
Cc1nc(NC(=O)C(C)(C)C)sc1-c1csc(N)n1 | / | / | / | / | .
O=[N+]([O-])c1ccc(O)c2cccnc12 | . | . | ? | . | .
CC(C(=O)Nc1ccc(C(F)(F)F)cc1)N(C)CC(=O)N1CCN(Cc2ccccc2)CC1 (configuration not stated) | . | . | / | / | -51
COc1ccccc1-c1nnc2sc(COc3ccc(Cl)cc3)nn12 | . | . | ? | . | -86
COc1ccccc1C(C)Nc1nc(-c2cccnc2)nc2ccccc12 (configuration not stated) | . | ? | . | . | ?
Cc1ccc(-c2csc(Nc3ccccn3)n2)cc1 | . | ? | .[1.91 µM] | ? | -77
CCNC(=S)N/N=C(\C)c1ccc(N2CCOCC2)cc1 | . | . | 2.51µM | 3.55µM | .
Cn1cc(Br)c(C(=O)NN2C(=O)C3C4C=CC(C5CC45)C3C2=O)n1 (configuration not stated) | . | ? | . | . | .
O=C(NNC(=S)Nc1ccc(Cl)cc1Cl)c1ccncc1 | . | . | ? | 11µM | .
Cc1ccc(CC(=O)Nc2ncc([N+](=O)[O-])s2)cc1 | . | . | . | . | .
O=C(NCc1ccco1)c1c(F)c(F)c(F)c(C(=O)NCc2ccco2)c1F | . | ? | . | . | -130.8
CC(C)(C)NC(=O)CSc1nc2ccccc2c(=O)[nH]1 | . | . | . | . | .
S=c1[nH]nc(-c2cccs2)n1/N=C/c1cn(-c2ccccc2)nc1-c1cccs1 | . | ? | 7.9µM | ? | /
CCc1nc2ccc(C(=O)NCCc3ccccc3OC)cc2nc1CC | . | . | . | . | ?
O=C(CSc1cccc2cccnc12)N/N=C/c1ccncc1 | 1.8µM | . | ? | . | .
O=C(N/N=C/c1ccccn1)c1ccc(Br)o1 | . | . | 12.6µM | ? | .
SMILES | SW480 rerep | MCF10A rereplic | RORg inh | Gal4-VP16 FLuc | IL1B secr inh
CC(=O)c1ccc(OCCCC(=O)Nc2cc(S(=O)(=O)N(C)C)ccc2C)cc1 | 16µM | . | . | . | .
O=C(/C=C/c1ccccc1Cl)N(Cc1ccc(Cl)cc1)C1CCS(=O)(=O)C1 (configuration not stated) | . | . | ? | . | -57
NC(=O)c1cccc2ccccc12 | . | . | . | . | .
CSCC[C@H](NC(=O)[C@H](CC(C)C)NC(=O)CNC(=O)[C@H](Cc1ccc(O)cc1)NC(=O)[C@H](Cc1ccccc1)NC(=O)[C@H](CCCCN)NC(=O)[C@H](CC(N)=O)NC(=O)[C@@H]1CCCN1C(=O)[C@H](CC(=O)O)NC(=O)[C@H](C)NC(=O)[C@@H]1CCC(=O)N1)C(N)=O | / | / | . | . | /
COc1ccccc1OCC(=O)N(Cc1nc(-c2ccc(Cl)cc2)no1)C(C)C | . | . | . | . | .
CC(C)(C)c1ccc(/C=N/OCC(=O)NCc2ccc(F)cc2)cc1 | 21µM | ? | ? | . | -69

Compound activity: PubChem BioAssay, National Center for Advancing Translational Sciences (NCATS)
